# Measurements from the supplement of paper PMC11732987, “Enantioselective OTUD7B fragment discovery through chemoproteomics screening and high-throughput optimisation” (Communications Chemistry, 2025).
# A number with no mark means an inactive call.
# Assays:
# Assay in all cases: log2 ratio of Biotin-Ahx-Ub-VS probe labelling (fragment/DMSO); higher = less target engagement (more negative = stronger competition), active = hit call of the paper (q ≤ 0.05, log2 ratio ≤ -1)
# Conditions in all cases: compound concentration: 200 uM; treatment time: 3 h
# USP19 = target: T1, USP19 (UniProt O94966)
# T1 sequence (whole entry): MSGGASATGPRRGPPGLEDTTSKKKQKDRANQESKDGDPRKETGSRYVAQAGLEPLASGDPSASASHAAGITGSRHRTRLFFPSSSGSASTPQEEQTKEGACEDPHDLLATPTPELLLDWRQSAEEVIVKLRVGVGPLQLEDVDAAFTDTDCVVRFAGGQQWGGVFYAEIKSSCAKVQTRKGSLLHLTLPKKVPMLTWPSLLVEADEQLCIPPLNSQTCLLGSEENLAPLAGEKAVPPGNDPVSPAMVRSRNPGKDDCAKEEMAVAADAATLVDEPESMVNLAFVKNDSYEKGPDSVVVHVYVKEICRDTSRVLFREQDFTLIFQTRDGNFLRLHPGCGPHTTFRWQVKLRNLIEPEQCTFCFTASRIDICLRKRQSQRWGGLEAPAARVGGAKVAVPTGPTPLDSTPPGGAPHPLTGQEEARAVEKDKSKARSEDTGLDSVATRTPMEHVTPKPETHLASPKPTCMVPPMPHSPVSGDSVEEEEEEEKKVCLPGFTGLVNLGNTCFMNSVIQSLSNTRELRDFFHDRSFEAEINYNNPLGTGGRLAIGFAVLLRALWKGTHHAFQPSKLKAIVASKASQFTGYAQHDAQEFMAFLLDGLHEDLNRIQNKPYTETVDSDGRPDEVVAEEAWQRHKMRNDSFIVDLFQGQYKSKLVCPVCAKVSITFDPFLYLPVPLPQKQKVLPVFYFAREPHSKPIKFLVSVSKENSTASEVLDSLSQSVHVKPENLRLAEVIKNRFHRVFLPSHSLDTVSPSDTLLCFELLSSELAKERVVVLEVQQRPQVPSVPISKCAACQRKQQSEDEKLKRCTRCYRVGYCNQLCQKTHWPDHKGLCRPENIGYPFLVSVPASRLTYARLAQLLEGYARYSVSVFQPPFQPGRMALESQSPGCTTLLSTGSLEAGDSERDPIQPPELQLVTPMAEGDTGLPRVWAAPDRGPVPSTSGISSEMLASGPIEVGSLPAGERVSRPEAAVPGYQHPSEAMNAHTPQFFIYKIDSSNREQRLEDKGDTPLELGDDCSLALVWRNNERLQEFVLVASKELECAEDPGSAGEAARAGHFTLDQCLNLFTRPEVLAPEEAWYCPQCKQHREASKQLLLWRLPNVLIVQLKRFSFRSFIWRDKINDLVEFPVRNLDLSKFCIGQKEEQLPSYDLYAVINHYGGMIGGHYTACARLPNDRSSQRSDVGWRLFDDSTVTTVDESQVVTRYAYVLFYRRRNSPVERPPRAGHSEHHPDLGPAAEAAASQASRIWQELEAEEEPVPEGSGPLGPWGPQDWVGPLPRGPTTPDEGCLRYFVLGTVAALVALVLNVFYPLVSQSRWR
# Outline: (§1)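 Triplicate samples of HEK293T lysate, 495 µg each, received fragment at 200 µM or vehicle for 3 h, followed by Biotin-Ahx-Ub-VS (0.5 µM final) for 1 h. After NeutrAvidin enrichment of labelled DUBs and LysC/trypsin digestion, peptides were run by diaPASEF LC-MS/MS. The values are average log2 fragment/vehicle ratios from global-median-normalised Spectronaut label-free quantities, tested by unpaired t-test on proteins having ≥2 unique peptides.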
# USP22 = target: T2, USP22 (UniProt Q9UPT9)
# T2 sequence (whole entry): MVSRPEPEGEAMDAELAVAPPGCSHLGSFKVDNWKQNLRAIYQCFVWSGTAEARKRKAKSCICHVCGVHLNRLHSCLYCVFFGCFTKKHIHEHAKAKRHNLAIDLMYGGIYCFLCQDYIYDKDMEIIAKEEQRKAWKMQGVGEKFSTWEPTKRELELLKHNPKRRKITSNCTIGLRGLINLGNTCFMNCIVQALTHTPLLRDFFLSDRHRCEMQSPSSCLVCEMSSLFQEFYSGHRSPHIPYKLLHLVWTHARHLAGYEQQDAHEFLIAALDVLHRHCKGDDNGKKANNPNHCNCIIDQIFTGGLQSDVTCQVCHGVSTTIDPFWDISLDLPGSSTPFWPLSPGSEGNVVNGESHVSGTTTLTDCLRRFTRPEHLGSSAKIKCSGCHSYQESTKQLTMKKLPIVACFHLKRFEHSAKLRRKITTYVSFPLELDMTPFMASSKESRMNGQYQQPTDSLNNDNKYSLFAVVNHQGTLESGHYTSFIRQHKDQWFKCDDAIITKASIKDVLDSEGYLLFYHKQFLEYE
# Outline: as §1
# USP24 = USP24 (UniProt Q9UPU5)
# Outline: as §1
# USP25 = target: T3, USP25 (UniProt Q9UHP3)
# T3 sequence (whole entry): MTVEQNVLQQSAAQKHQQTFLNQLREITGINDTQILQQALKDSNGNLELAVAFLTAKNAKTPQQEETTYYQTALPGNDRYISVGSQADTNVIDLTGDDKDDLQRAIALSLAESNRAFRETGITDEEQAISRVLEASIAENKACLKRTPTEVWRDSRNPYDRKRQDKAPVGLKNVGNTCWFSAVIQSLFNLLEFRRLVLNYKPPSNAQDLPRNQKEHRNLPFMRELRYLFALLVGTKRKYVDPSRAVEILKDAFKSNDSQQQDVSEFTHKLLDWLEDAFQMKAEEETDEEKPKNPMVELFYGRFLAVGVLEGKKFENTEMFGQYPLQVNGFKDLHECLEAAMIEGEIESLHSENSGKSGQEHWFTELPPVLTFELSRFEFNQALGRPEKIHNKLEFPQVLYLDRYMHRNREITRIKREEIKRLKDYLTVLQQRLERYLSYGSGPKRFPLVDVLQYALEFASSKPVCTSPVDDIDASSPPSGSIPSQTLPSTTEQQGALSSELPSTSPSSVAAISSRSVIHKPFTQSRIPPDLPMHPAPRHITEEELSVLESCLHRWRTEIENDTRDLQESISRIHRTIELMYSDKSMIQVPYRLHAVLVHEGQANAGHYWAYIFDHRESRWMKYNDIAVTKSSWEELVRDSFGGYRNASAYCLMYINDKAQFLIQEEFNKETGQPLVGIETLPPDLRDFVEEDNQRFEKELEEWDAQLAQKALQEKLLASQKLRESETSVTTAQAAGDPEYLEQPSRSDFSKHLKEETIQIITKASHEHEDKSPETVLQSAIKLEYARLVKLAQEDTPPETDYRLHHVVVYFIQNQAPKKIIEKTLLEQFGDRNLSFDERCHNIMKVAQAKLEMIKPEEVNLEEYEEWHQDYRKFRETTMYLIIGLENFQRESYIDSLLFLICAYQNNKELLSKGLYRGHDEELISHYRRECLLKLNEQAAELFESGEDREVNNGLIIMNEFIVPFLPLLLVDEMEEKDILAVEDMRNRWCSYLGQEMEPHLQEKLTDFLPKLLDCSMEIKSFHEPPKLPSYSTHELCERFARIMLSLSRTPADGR
# Outline: as §1
# USP28 = target: T4, USP28 (UniProt Q96RU2)
# T4 sequence (whole entry): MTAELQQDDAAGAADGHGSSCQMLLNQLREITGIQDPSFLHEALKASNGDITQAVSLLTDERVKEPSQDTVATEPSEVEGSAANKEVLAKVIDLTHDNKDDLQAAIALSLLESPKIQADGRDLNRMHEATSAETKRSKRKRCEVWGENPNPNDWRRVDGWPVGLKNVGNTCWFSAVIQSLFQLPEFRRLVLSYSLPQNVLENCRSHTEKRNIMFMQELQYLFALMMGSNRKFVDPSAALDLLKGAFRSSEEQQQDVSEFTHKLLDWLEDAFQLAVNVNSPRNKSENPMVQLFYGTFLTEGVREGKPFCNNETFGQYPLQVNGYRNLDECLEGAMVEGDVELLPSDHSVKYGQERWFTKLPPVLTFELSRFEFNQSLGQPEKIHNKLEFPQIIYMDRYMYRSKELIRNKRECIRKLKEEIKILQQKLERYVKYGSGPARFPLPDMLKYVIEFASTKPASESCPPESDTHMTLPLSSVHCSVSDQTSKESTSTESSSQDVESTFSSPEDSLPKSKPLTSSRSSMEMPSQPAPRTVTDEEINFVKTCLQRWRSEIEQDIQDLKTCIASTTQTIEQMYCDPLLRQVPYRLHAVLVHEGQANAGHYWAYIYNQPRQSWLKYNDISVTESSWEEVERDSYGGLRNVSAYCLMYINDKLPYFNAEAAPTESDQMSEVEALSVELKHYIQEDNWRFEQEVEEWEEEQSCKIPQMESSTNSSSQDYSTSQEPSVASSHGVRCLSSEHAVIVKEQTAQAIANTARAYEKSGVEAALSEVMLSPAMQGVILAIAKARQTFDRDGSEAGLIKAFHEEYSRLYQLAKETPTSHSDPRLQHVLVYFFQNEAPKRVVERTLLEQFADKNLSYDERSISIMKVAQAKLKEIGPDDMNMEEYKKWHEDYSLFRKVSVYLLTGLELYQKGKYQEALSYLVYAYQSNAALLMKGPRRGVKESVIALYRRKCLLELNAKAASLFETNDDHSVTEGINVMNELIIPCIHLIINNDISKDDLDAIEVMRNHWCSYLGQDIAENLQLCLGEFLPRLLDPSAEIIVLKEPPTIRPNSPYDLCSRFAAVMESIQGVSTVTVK
# Outline: as §1
# Chain of USP24 (Q9UPU5 whole entry): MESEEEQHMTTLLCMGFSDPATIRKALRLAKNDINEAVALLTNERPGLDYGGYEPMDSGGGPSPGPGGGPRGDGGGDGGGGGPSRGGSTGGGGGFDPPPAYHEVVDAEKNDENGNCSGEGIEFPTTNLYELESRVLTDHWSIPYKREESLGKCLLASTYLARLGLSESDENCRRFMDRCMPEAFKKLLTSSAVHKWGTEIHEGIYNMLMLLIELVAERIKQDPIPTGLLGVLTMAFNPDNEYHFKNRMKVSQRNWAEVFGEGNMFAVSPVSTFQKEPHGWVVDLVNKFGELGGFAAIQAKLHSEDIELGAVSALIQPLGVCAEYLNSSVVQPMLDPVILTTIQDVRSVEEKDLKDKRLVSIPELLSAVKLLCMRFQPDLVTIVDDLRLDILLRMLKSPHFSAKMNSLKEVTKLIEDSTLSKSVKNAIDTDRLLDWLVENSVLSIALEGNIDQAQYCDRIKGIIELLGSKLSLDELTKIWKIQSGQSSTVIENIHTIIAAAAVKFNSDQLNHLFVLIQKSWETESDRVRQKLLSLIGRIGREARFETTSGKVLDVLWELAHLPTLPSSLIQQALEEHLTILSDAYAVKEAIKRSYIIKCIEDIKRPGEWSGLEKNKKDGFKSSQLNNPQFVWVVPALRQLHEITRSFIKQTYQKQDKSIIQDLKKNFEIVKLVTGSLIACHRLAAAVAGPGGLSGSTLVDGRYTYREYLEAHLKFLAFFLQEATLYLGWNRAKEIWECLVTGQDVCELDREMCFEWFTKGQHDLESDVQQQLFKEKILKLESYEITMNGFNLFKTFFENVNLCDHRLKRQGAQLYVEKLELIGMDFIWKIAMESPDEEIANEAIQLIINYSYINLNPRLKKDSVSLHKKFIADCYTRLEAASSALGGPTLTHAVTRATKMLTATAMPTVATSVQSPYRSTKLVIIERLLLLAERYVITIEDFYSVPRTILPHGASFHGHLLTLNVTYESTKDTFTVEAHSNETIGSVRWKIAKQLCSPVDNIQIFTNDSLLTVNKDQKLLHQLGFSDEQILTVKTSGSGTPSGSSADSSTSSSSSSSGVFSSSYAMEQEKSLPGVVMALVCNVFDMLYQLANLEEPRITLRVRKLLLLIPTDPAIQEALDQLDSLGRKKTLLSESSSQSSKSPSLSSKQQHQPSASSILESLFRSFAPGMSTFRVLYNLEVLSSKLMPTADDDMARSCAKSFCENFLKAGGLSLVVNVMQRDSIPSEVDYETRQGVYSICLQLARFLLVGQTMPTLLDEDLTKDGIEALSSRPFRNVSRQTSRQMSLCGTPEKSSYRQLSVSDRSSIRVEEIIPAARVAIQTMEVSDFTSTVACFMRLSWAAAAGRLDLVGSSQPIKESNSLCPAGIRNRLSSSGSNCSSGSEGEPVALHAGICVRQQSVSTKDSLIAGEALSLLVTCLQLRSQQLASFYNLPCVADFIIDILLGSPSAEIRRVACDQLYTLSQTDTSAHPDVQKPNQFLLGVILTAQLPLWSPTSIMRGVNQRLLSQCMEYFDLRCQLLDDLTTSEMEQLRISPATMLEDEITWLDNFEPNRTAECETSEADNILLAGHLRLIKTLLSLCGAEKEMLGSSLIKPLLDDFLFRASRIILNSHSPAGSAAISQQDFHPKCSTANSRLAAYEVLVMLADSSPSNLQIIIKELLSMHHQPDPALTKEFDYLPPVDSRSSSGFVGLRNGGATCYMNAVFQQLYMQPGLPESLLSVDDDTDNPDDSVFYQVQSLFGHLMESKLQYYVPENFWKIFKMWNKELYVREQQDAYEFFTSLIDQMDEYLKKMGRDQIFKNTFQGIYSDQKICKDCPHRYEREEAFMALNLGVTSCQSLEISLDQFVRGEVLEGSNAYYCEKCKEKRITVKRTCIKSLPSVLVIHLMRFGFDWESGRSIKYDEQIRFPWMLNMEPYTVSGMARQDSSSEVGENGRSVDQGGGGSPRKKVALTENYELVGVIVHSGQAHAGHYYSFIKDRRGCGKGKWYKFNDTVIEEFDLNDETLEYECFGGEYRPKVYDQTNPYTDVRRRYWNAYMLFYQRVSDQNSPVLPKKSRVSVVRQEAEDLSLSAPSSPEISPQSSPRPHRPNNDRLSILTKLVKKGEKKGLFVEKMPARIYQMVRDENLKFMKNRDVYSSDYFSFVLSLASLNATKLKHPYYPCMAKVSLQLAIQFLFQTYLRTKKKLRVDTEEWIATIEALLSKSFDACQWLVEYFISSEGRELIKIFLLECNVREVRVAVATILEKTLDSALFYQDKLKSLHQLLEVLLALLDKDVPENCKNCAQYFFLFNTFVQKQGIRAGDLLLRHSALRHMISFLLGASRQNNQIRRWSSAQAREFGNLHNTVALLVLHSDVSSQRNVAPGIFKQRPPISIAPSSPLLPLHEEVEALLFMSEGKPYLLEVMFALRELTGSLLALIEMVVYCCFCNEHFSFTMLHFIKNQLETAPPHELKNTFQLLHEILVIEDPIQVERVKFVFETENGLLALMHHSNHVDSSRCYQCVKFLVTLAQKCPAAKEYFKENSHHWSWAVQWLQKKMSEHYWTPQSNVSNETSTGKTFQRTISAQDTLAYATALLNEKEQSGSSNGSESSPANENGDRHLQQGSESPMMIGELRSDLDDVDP
smiles,measurement,setting,value
O=C(CCl)N1CCc2[nH]c3ccccc3c2C1,log2 ratio of Biotin-Ahx-Ub-VS probe labelling,USP19,-0.968
same,log2 ratio of Biotin-Ahx-Ub-VS probe labelling,USP22,-0.357
same,log2 ratio of Biotin-Ahx-Ub-VS probe labelling,USP24,-1.93 (active)
same,log2 ratio of Biotin-Ahx-Ub-VS probe labelling,USP25,-0.589
same,log2 ratio of Biotin-Ahx-Ub-VS probe labelling,USP28,-0.765
